# Assay results reported in the supplement of paper PMC12636033.
# ± gives the standard deviation of the averaged measurements. The full ranking holds about 33,000 sequences; the median of “E-score (rank enrichment, -0.5 to 0.5)” is about -0.0043, and the highest 2% start at about 0.24. The sample holds the highest values, similar sequences and a random draw of the others, so the mix is not that of the screen.
# Test system: 2Sp-muMax20 (muMax20 with two 2,6-bis(methyl)pyridine Cys staples)
# Assay: PBM 8-mer E-score (E-score (rank enrichment, -0.5 to 0.5)); higher = stronger preferential binding
# Protocol: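 Protein binding microarray (universal PBM chip covering all 10-mers in fixed probe flanks) with chemically synthesized human Max(13-93) bHLH-LZ analogs (not full-length Max) bearing noncanonical residues (hArg, Tha, Aib, Nle at 65) and aromatic Cys staples. Read-out per 8-mer (and its reverse complement): E-score (rank-based enrichment, -0.5 to 0.5) and Z-score of median probe intensity.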
row,Sequence,PBM 8-mer E-score
1,CCCACCGC,0.0543 ± 0.035
2,CCCAACCC,0.204 ± 0.019
3,CTTCGAAC,-0.115 ± 0.0046
4,CATATTGC,0.164 ± 0.033
5,ATGCGTAC,0.00487 ± 0.0049
6,ATTGTACC,0.0323 ± 0.019
7,CAAAGCTG,0.0649 ± 0.017
8,GACTATAC,0.141 ± 0.068
9,ATAATGTC,0.0928 ± 0.013
10,ATTAGAAT,0.248 ± 0.033
11,CGTCTTTA,0.0497 ± 0.034
12,AAAATGCC,-0.0688 ± 0.037
13,CTATTCAA,0.266 ± 0.08
14,GCGCCCCA,0.135 ± 0.0094
15,ACATATAA,0.333 ± 0.0052
16,AAATGATT,-0.0058 ± 0.064
17,AATCTGAT,0.057 ± 0.016
18,CTCGATCA,0.0252 ± 0.013
19,CGGTTCGA,-0.0332 ± 0.043
20,ACGTTATC,0.034 ± 0.046
21,AGCCTTGG,0.0479 ± 0.022
22,ATAACTAA,0.174 ± 0.018
23,AATAGGTA,0.198 ± 0.0069
24,TATGGGGA,0.283 ± 0.028
25,ATAACAAC,0.0625 ± 0.012

row,Sequence,PBM 8-mer E-score
1,AATATTTA,0.282 ± 0.036
2,AGTCGGGC,-0.144 ± 0.022
3,AATTAATG,0.215 ± 0.028
4,GAAAGTAA,0.0437 ± 0.0096
5,GTATGATA,0.342 ± 0.008
6,ACCTACAG,0.0593 ± 0.044
7,ACTTGAAG,0.186 ± 0.027
8,GGATTACC,0.0419 ± 0.024
9,CTCATTAA,0.273 ± 0.031
10,AATATAAT,0.22 ± 0.015
11,TCCCGCCA,-0.0738 ± 0.002
12,CTGGGTGA,-0.0861 ± 0.036
13,ATAATATG,0.185 ± 0.062
14,CTATGTAA,0.00312 ± 0.013
15,AATGCATT,0.356 ± 0.017
16,CCACGTAC,0.0687 ± 0.048
17,CTATGTGC,0.13 ± 0.017
18,ACACGCGG,0.181 ± 0.012
19,AGTAATGG,0.122 ± 0.043
20,CAGCATGG,0.258 ± 0.074
21,CACGTGGC,0.357 ± 0.064
22,TCCCTTCA,0.107 ± 0.057
23,CCTGAAGC,-0.0531 ± 0.025
24,GCGCGCGA,0.149 ± 0.071
25,GATTAATC,-0.0645 ± 0.077

row,Sequence,PBM 8-mer E-score
1,AACATGCG,0.253 ± 0.035
2,TAGAGACA,-0.0515 ± 0.021
3,ACCCCATA,0.107 ± 0.075
4,ATACCATA,0.249 ± 0.041
5,AATCGATA,0.122 ± 0.028
6,ATTACATA,0.0685 ± 0.037
7,CAAGGACC,-0.223 ± 0.048
8,GTTGAAGA,0.0675 ± 0.033
9,ATTACATG,0.242 ± 0.037
10,GCAGACGC,-0.0631 ± 0.015
11,CAGTTCGC,-0.0265 ± 0.073
12,CCGAAGCA,0.0942 ± 0.036
13,AATTGATA,0.252 ± 0.025
14,AGGGTGGG,0.245 ± 0.073
15,GTTGTCTA,0.0499 ± 0.064
16,CCCATTCC,-0.0919 ± 0.059
17,ATGTAATG,0.134 ± 0.074
18,AACAAATA,0.212 ± 0.063
19,CCATATGC,0.134 ± 0.054
20,ACCTTCAG,0.0376 ± 0.011
21,CAATAAAA,0.294 ± 0.052
22,GAATTGAA,0.0949 ± 0.085
23,CAGCGAAA,-0.113 ± 0.0075
24,ATAATTCG,0.221 ± 0.06
25,AAGCTTAA,-0.0812 ± 0.033

row,Sequence,PBM 8-mer E-score
1,CCCGCCCG,0.16 ± 0.065
2,TAACGAAA,0.0771 ± 0.12
3,AATCTATC,0.061 ± 0.099
4,GATCAGTA,0.141 ± 0.0015
5,GGGGTCGA,-0.0201 ± 0.04
6,CATTGATA,0.179 ± 0.1
7,ATAGTTGA,0.121 ± 0.077
8,AACCGTAA,0.0404 ± 0.047
9,ACCCACGA,-0.0222 ± 0.03
10,ACTATTAA,0.157 ± 0.022
11,GAATGACA,-0.0425 ± 0.0067
12,ATATTTAC,0.159 ± 0.032
13,ACATAGAC,0.115 ± 0.034
14,TATGCCGA,-0.0358 ± 0.062
15,CTTCGAGA,-0.0158 ± 0.028
16,CCGTTACA,0.0269 ± 0.097
17,AGGTATCA,0.238 ± 0.043
18,ACGATCGC,0.0237 ± 0.025
19,ACGTTATG,0.284 ± 0.0056
20,ATCGAAGG,-0.0475 ± 0.11
21,GCATGTAC,0.2075 ± 0.0014
22,TAGCATGA,0.237 ± 0.075
23,ACCCCAGG,-0.135 ± 0.03
24,CTACTACA,0.0934 ± 0.18
25,CAACTTGC,-0.157 ± 0.011

row,Sequence,PBM 8-mer E-score
1,ATTGATTA,0.124 ± 0.078
2,ACCCCAAG,0.167 ± 0.067
3,GTCTAGTA,0.246 ± 0.021
4,CCAGCCTC,-0.148 ± 0.047
5,GTTTACGA,0.242 ± 0.027
6,CGTTTCAA,-0.171 ± 0.036
7,ACTGCCGC,-0.11 ± 0.0048
8,CTATCATA,0.185 ± 0.013
9,ATCCTGTG,-0.0686 ± 0.032
10,CGGAATAC,-0.144 ± 0.035
11,ATTAATGG,0.0949 ± 0.013
12,AGACATAG,0.0229 ± 0.087
13,AAAATAAC,0.2 ± 0.041
14,TCTTCGCA,0.0987 ± 0.026
15,CACTGTGC,-0.123 ± 0.011
16,GGCCGTAC,0.0557 ± 0.032
17,ATTATAAG,0.28 ± 0.0046
18,GCATTATA,0.186 ± 0.059
19,ATTAGCTC,0.0373 ± 0.031
20,TAAGACGA,0.118 ± 0.035
21,AAATGCTG,0.0946 ± 0.018
22,AACAAATT,0.265 ± 0.0042
23,CAGAAAAC,0.0606 ± 0.042
24,AGGTGCGC,-0.139 ± 0.056
25,AGTTCACA,0.0105 ± 0.0032

row,Sequence,PBM 8-mer E-score
1,ATATCTTC,0.294 ± 0.022
2,CAAAAGTG,0.11 ± 0.016
3,CACGCGAC,0.277 ± 0.013
4,AGTAGAAT,0.286 ± 0.011
5,GCAAATCC,-0.0919 ± 0.086
6,AGCCGTTA,-0.114 ± 0.018
7,CCATGTAA,0.122 ± 0.09
8,CATTTTAA,0.167 ± 0.029
9,ACCAATAT,0.258 ± 0.045
10,ATTCGTCA,0.0337 ± 0.012
11,GGCCTAGA,-0.101 ± 0.039
12,GCTAGTCA,0.103 ± 0.052
13,AGATGTAG,0.167 ± 0.023
14,CACGCAAC,-0.0734 ± 0.013
15,ACGTGTAA,0.173 ± 0.072
16,GTATGACA,0.158 ± 0.0027
17,TCCTTTAA,0.0188 ± 0.023
18,ATTTAAAG,0.0431 ± 0.059
19,ACTATATG,0.196 ± 0.0091
20,CCTCTTAA,0.0544 ± 0.11
21,CCCCACAC,0.229 ± 0.021
22,CATAGTAA,0.159 ± 0.099
23,AGAGGACT,-0.0403 ± 0.059
24,ACCATGCA,0.187 ± 0.0036
25,CCCCGCCC,0.295 ± 0.048

row,Sequence,PBM 8-mer E-score
1,ATGGTATC,0.165 ± 0.011
2,GAGGGTTA,0.064 ± 0.0085
3,CCAAGGTA,-0.122 ± 0.08
4,AATGAAGC,0.0104 ± 0.028
5,ACGCACAG,-0.104 ± 0.024
6,ATCAACTC,0.0114 ± 0.058
7,CCGCGCGA,-0.0339 ± 0.029
8,ATAATTAT,0.274 ± 0.062
9,CAGCGGCC,-0.156 ± 0.048
10,GAATTATA,0.19 ± 0.11
11,CAATAAAC,0.137 ± 0.053
12,ATTCTACA,0.253 ± 0.021
13,GAGGTACA,-0.0106 ± 0.013
14,TAATTATA,0.245 ± 0.027
15,CTCAATTA,0.0912 ± 0.079
16,ACATGCAG,0.0533 ± 0.012
17,AACAGATC,0.243 ± 0.058
18,CCCACCCA,0.364 ± 0.023
19,CATTCACG,0.0213 ± 0.074
20,CCAAGAGC,-0.0397 ± 0.036
21,AACGTCTG,-0.086 ± 0.17
22,AACGTCAT,0.0419 ± 0.012
